# Compound activity (PubChem BioAssay)
# In the library only some 6.9% were active in any assay of this set; here they are far more common.
# IL-1B inflam inh: blocks inflammasome-driven IL-1 beta release; THP-1 LPS/ATP IL-1B secretion, AlphaLISA, 16 h; stronger effect = lower value; activity change, % at 57.5 µM; 360,000 compounds, 4.7% hits; in the data active means activity change below about -50%; inconclusive means mostly about -30% to -49%; further: on the % scale 0 is the no-effect control and ±100 the full control effect
#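 THP-1 cells pretreated 1 hr with compounds (up to 57.5 uM final), then stimulated with LPS (250 ng/mL final) plus ATP (1.25 mM final); secreted IL-1B measured by AlphaLISA after 16 hr, decreased signal indicating inhibition.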
# SW480 rereplic: inducers of DNA re-replication in SW480 colon cancer cells. SW480 DNA re-replication, Hoechst DNA content imaging, 48 h. Potency, µM (highest dose often 46.1 µM), for inactives: top-dose re-replication activation, hits mostly activators. 340,000 compounds, 1.8% hits; further: potency means the concentration at half of the fitted maximal effect; % of control where 0% means no effect; nearly all actives have a fitted effect of over 55% in size
#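 Image-based DNA-content assay: after two days of treatment, nuclei were labelled with the DNA dye Hoechst and imaged, and hits were compounds raising the count of nuclei showing high fluorescence intensity.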
# Vif-A3G inh: blocks the Vif interaction with human APOBEC3G; 410,000 compounds, 0.076% hits; HeLa A3G-eYFP + Vif (tagged APOBEC3G with the HIV-1 protein that degrades it), YFP fluorescence, overnight; Q9HC16; Potency, µM (top dose mostly 46.1 µM), inactives show top-dose activity, negative = active, usual class: inhibitors; further: potency means the concentration at half of the fitted maximal effect; on the % scale 0 is the no-effect control and ±100 the full control effect; nearly all actives have a fitted effect of over 60% in size
# Target sequence (Q9HC16 whole entry, looked up): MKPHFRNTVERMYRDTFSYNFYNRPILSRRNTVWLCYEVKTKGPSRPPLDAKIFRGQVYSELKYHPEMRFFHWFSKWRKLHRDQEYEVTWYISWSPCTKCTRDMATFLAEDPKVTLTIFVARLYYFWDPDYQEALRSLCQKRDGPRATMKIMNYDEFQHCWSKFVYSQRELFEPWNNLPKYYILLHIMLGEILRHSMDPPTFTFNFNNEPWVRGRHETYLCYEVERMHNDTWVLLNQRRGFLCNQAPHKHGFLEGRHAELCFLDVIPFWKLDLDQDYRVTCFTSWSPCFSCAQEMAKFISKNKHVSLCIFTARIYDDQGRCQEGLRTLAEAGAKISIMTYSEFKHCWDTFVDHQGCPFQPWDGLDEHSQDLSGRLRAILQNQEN
#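 Read-out is eYFP fluorescence (Ex 488/Em 500-530) from Vif-expressing HeLa A3G-eYFP cells; more signal means A3G escaped Vif-mediated degradation. Cells plated overnight, compound pinned in, incubated overnight at 37 deg C.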
# Giardia kill: Giardia lamblia killing; Giardia lamblia trophozoite viability; activity change, % at 7.66 µM, hits read low; 340,000 compounds, 0.15% hits; in the data active means activity change below about -80%; inconclusive means between about -30% and that limit;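 further: parasites exposed to compound for two days anaerobically before the ATP read; on the % scale 0 is the no-effect control and ±100 the full control effect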
#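 Viability, read as ATP luminescence: trophozoites at 100 cells/well, compound added, 48 hrs anaerobic at 37 deg C, then 15-30 min room-temperature development before reading.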
# Vif-APOBEC3F blk: Vif-A3F binding inhibition; 390,000 compounds, 0.2% hits; Potency, µM (highest dose often 46.1 µM), for the others: at the top dose activity, negative = active; HeLa A3F-eYFP + Vif (tagged APOBEC3F with the HIV-1 protein that degrades it), YFP fluorescence increase; further: potency means the concentration at half of the fitted maximal effect; % of control where 0% means no effect; nearly all actives have a fitted effect of over 65% in size
#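 HeLa cells stably expressing Vif plus C-terminally eYFP-tagged A3F were seeded, incubated overnight at 37 deg C, dosed with compound, incubated overnight again at 37 deg C. Yellow fluorescence (Ex 488/Em 500-530) reported blocked Vif-mediated A3F-eYFP degradation.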
# MCF10A rerep: inducers of DNA re-replication in MCF 10A breast cells; 350,000 compounds, 2.9% hits; Potency, µM (doses to about 46.1 µM), for the others: at the highest dose activity, positive = re-replication, actives largely listed as activators; AID 624296; MCF 10A DNA re-replication, Hoechst nuclear intensity, 48 h; further: potency means the concentration at half of the fitted maximal effect; % of control where 0% means no effect; nearly all actives have a fitted effect of over 50% in size
# The depositor's hits bear a star; u = inconclusive; x = no result given; [ ] = remark or other dose. Unless noted, the call rests on the fitted dose curve; in most records, active means well fitted curve in the direction sought with a large enough effect; inconclusive means small, poorly fitted or top-dose-only effect, or another doubt; inactive means no such curve, though single readings can be large; an effect the other way counts as inactive or inconclusive.
SMILES,IL-1B inflam inh,SW480 rereplic,Vif-A3G inh,Giardia kill,Vif-APOBEC3F blk,MCF10A rerep
NC(=O)C1CCN(c2ccc3c(c2)S(=O)(=O)c2ccccc2C3=O)CC1,-4,0%,-7%,-9,7%,3%
O=C(Nc1ccc(Cc2ccncc2)cc1)c1cccs1,-75*,2%,-1%,-17,6%,14%
Cc1cccc(C)c1Nc1c(-c2ccc(N3CCOCC3)cc2)nc2cnccn12,3,u,-5%,-18,-3%,23µM*
Cc1cccc(-n2c(C)cc(/C=C3\C(=N)N4N=C(CC(C)C)SC4=NC3=O)c2C)c1,13,-3%,0%,4,-7%,1%
CCCCNC(=S)Nc1ccc(SC(F)F)cc1,-105*,11%,1%,-4,u,-1%
O=c1cc(-c2ccccc2)[nH]n1-c1ccccc1,-16,u,0%,-8,-13%,u
Cc1ccc(CN2CCN(Cc3cnn(-c4ccc(Cl)cc4)c3)CC2CCO)o1 (centres undefined),-57*,1%,0%,-8,-6%,14%
CC1(C)CC(=O)C2=C(C1)OC(N)=C(C#N)C2c1cn(-c2ccccc2)nc1-c1ccc(F)cc1 (centres undefined),u,11%,-4%,12,-22%,u
COc1cccc(-c2csc3ncnc(Sc4nnnn4C)c23)c1,x,0.33µM*,u,9,-2%,u
O=S(=O)(c1ccccc1Cl)N1CCN(c2nc(-c3cccs3)nc3ccccc23)CC1,x,x,x,-5,x,x
Cc1cccc(C)c1Nc1c(-c2ccc(Cl)s2)nc2ncccn12,x,x,-12%,x,9%,x
CC1CN(CCCCSc2ccc(Cl)cc2)CC(C)O1 (centres undefined),-27,u,-4%,58,-11%,23µM*
C=C(C)C(=O)OCC(O)COc1ccc(C(C)(C)c2ccc(OCC(O)COC(=O)C(=C)C)cc2)cc1 (centres undefined),-64*,18%,1%,18,-3%,-36%
Cn1cc(/C=N/n2cnc3sc4c(c3c2=O)CCCC4)c2ccccc21,13,18µM*,-15%,10,-7%,u
CN(Cc1ccccc1)Cc1ccccc1,x,0%,x,x,x,1%
O=C(Nc1nc(-c2ccccc2)cs1)C1CCCN(S(=O)(=O)c2ccccc2)C1 (centres undefined),-8,u,0%,-9,-1%,8.2µM*
O=C(NC(NNc1ccc([N+](=O)[O-])cc1)(C(F)(F)F)C(F)(F)F)c1ccc(Cl)cc1,u,4%,1%,4,1%,15µM*
COc1cc(/C=N\NC(=O)c2sc(N)nc2C)cc(OC)c1OC,-79*,-5%,-4%,0,-1%,21µM*
Cc1[nH][nH]c(=O)c1C(c1cc([N+](=O)[O-])ccc1O)c1c(C)[nH][nH]c1=O,3,u,-5%,8,3%,-3%
CN(/C=C/c1c([N+](=O)[O-])c(=O)n(C)c(=O)n1C)c1ccccc1,-3,-8%,0%,-2,2%,1%
COc1ccccc1NC(=O)CN(C)S(=O)(=O)c1ccc2c(c1)c(=O)n(C)c(=O)n2C,x,x,2%,x,0%,x
Cc1nc2ccccc2c(=O)n1-c1cccc(NC(=O)c2cccs2)c1,-51*,-86%,-1%,18,10%,-14%
CC(C)N1CCc2c(sc(NC(=O)c3nc4ccccc4s3)c2C(N)=O)C1,-10,u,-15%,-2,u,23%
CCc1[nH]nc2c1C(C1C=CCCC1)C(C#N)=C(N)O2 (centres undefined),-54*,u,u,22,4%,u
Clc1ccc2[nH]c3c(N4CCC5(CC4)OCCO5)ncnc3c2c1,u,u,u,-5,0%,21µM*
CCOc1cc(C)c(Cl)cc1S(=O)(=O)n1cnc2ccccc21,3,-18%,1%,-13,3%,328%[0.0737 µM]
COc1ccc(OC)c(Nc2nc(C3CC3)nc3c2nnn3Cc2ccccc2)c1,35,-24%,-2%,-13,-17%,-14%
CCOc1cc(C(=O)N/N=C/C2CC=CCC2)cc(OCC)c1OCC (centres undefined),14,23µM*,u,-3,-16%,u
Cc1cn2c(=O)cc(COC(=O)c3cccc(NC(=O)COc4ccccc4)c3)nc2s1,x,x,-2%,x,-6%,x
